# About 5,500 (1.4%) of roughly 400,000 compounds were called active. Not shown: some 9% with an inconclusive outcome. Only a selection was taken, and actives are over-represented in it overall. Unmarked numbers belong to inactive results. Calls come from the whole dose curve; as a rule, active = well fitted cell-killing curve with a large enough effect; inconclusive = small, poorly fitted or top-dose-only effect, or effect the other way; inactive = flat fitted curve, though single readings scatter.
# Experiment: qHTS assay for MDR1-selective chemotherapeutics: Primary screen using the parental adenocarcinoma cell KB-3-1; note: nearly all actives have a fitted effect of over 60% in size
# Settings: KB-3-1 viability, CellTiter-Glo ATP luminescence, 72 h; series mostly up to 46.1 µM; activity change, negative = cytotoxic: at the top concentration
# Excerpt: A prime difficulty in effectively treating cancer is the development of cellular resistance to multiple structurally unrelated anticancer drugs, a phenomenon known as multidrug resistance (MDR). […] Numerous strategies to overcome P-gp-mediated MDR have been explored, including the design of drugs that evade recognition and efflux, and development of inhibitors to block efflux and restore drug accumulation. […] An alternative approach is to exploit resistance by identifying drugs that target MDR cells over the non-resistant parental cells from which they were selected. […] The development of MDR1-selective agents represents a new strategy for resolving multidrug resistance, as it remains a long-standing clinical challenge for cancer chemotherapy.
# Our goal is to identify compounds that selectively kill P-gp-expressing MDR cells. We will identify MDR1-selective compounds by comparing toxicity of compounds in the screening library against parental, drug-naive (KB-3-1) adenocarcinoma cells as well as their drug-selected MDR sub-line (KB-V1). The differential toxicity of compounds against these two cell lines will be used to identify MDR1-selective compounds, whose cytotoxicity is potentiated, rather than diminished, by P-gp expression. This assay will be utilized to conduct a quantitative high-throughput screen (qHTS) in collaboration with the NIH Chemical Genomics Center to identify selective agents, and probe hits arising from the screen will be validated using secondary assays and characterized through a well-established follow-up research program. This screen was run against the entire NCGC library collection of about 400,000 compounds.
# NIH Molecular Libraries Probe Production Network [MLPCN]
# NIH Chemical Genomics Center [NCGC]
# PI: Michael Gottesman PhD, National Cancer Institute, NIH
# Briefly, 5 microL of media containing either KB-3-1 cells (columns 1-2, 4-48) are dispensed into Greiner white, treated solid-bottom 1536-well assay plates (media-only control is added to column 3). Compounds are then transferred via Kalypsys pin tool equipped with 1536-pin array (10 nL slotted pins, V&P Scientific, San Diego, CA). Following addition of compound, the plates are incubated at 37 degrees C for 72 hours. CellTiter-Glo (2.5 µL/well) is then added, and the plates are read in a ViewLux reader (Perkin-Elmer, clear luminescence filter, 1 second exposure, 1x binning) following a 10 minute incubation. All cells are dispensed in DMEM phenol-red free media containing 10% FBS.
# Library plates were screened starting from the lowest and proceeding to the highest concentration. Vehicle-only plates, with DMSO being pin-transferred to columns 5-48, will be inserted uniformly at the beginning and the end of each library in order to monitor and record any shifts in the background, which can be affected by reagent dispensers or loss in enzyme activity over time. Screening data will be corrected, normalized, and concentration-effect relationships will be derived by using publicly-available NCGC, NCATS curve fitting algorithms (http://ncgc.nih.gov/pub/openhts).
# % is set by controls: 0 for no effect and ±100 for the full control effect; potency is the fitted concentration of half-maximal effect.
SMILES,"activity change, negative = cytotoxic",Potency
c1ccc(-c2cc(N3CCCCC3)c3ccccc3n2)cc1,-8.21%,
COc1cc(Cn2c3ccc(NC(=O)CC(C)c4ccccc4)cc3c(=O)n2C)ccc1F (stereo unspecified),,16.4 µM (active)
C/C(=N/NC(=O)CCc1ccccc1)c1ccco1,19.7%,
Nc1ncnc2nnsc12,44%,
Cc1cc(C)cc(NS(=O)(=O)c2ccc(-c3cc(C)no3)s2)c1,,3.26 µM (active)
COc1cccc(-c2cnc3c(NC(C)=O)cc(-c4cccc(NC(C)=O)c4)cn23)c1,0%,
CC(=O)Nc1cccc(-c2ccnc3c2CC(C)(C(=O)NCc2ccccc2)O3)c1 (stereo unspecified),,2.91 µM (active)
CCOc1cc(/C=C(\C#N)C(=O)Nc2ccccc2C)ccc1OCc1cc(=O)n2nc(CC)sc2n1,-5.35%,
N#CC1=C(N)Oc2cc(O)ccc2C1C1CCCCC1 (stereo unspecified),0%,
COc1cc(NC(=O)CN2CCN(S(=O)(=O)c3ccc(Br)cc3)CC2)cc(OC)c1,12.6%,
O=C(Nc1nnc(Cc2ccc(Cl)cc2)s1)c1cccnc1,1.48%,
Brc1ccccc1/C=N/Nc1nc2ccccc2o1,-9.64%,
CC(NC(=O)c1cccc2ccccc12)c1ccc2c(c1)CCCC2 (stereo unspecified),,10.3 µM (active)
COc1ccc(C(=NN)c2ccc(OC)cc2)cc1,2.52%,
CCN(CC)S(=O)(=O)c1ccc(NC(=O)c2cnc(C)cn2)cc1,17.5%,
Cc1ccc(Nc2ccccc2N)cc1,,20.6 µM (active)
CC(C)c1ccc(NC(=O)c2ccc3c(O)c(S(=O)(=O)c4ccccc4)c(=O)[nH]c3c2)cc1,5.99%,
COc1cccc(C(c2c(O)cc(C)n(Cc3ccco3)c2=O)N2CCN(c3ccccc3)CC2)c1 (stereo unspecified),3.01%,
COCCN(Cc1ccco1)C(=O)Cn1ncc2c([nH]c3ccccc32)c1=O,0%,
CC(C)(C)n1nc(Cc2cccc3ccccc23)c(C#N)c1N,-23.1%,
CSc1ccccc1NC(=O)c1cc(Cl)sc1Cl,5.25%,
C[n+]1ccc(/C=C/c2c[nH]c3ccccc23)cc1,,1.16 µM (active)

SMILES,"activity change, negative = cytotoxic",Potency
Cc1csc(NCC(=O)c2c[nH]c3ccccc23)n1,-70.7%,
COc1ccc(N2CCN(C(=O)C3CCCN(C(=O)c4cc5sccc5n4C)C3)CC2)cc1 (stereo unspecified),-12.9%,
O=C(OC12CC3CC(CC(C3)C1)C2)c1ccc(NCc2cc(O)ccc2O)cc1,,7.31 µM (active)
CCOC(=O)c1cc(-c2sc(NC(=O)c3ccccc3)nc2C)n(Cc2ccccc2)n1,,23.1 µM (active)
C/C(=N/NC(=O)CC(=O)N/N=C(\C)c1ccc([N+](=O)[O-])cc1)c1ccc([N+](=O)[O-])cc1,-50.6%,
Cn1nc(-c2ccccc2)c(CO)c1Sc1ccccc1,3.21%,
CCN(CC)S(=O)(=O)c1cc(C(=O)Nc2cc(S(=O)(=O)N3CCOCC3)ccc2N2CCCC2)ccc1F,-7.07%,
Cc1ccc2cccc(NC(=O)c3cccc4ccccc34)c2n1,4.73%,
COc1ccccc1N1CC(C(=O)Nc2ccc(S(=O)(=O)N3CCOCC3)cc2)CC1=O (stereo unspecified),8.27%,
Cc1cc(-c2ccc(S(=O)(=O)N3CCN(c4cccc(C(F)(F)F)c4)CC3)s2)on1,-7.84%,
O=C(NCC(c1cccnc1)N1CCc2ccccc21)c1cccc(C(F)(F)F)c1 (stereo unspecified),-8.05%,
COc1cccc(N2CCN(S(=O)(=O)c3ccc4c(c3)CCCN4C(C)=O)CC2)c1,-3.09%,
COCCNC(=O)CSc1nc(-c2ccccc2)[nH]c1-c1ccc(C)cc1,0%,
CC(C)(C)NCc1cc(Br)ccc1OC1CCCC1,-6.93%,
CNC(=O)c1cccc2nc3ccccc3nc12,,16.4 µM (active)
Cc1c2cnn(-c3ccccc3)c(=O)c2c(C)n1C(C)C(=O)Nc1ccc(Br)cc1F (stereo unspecified),5.69%,
Cc1cccc(-c2nnc(SCC(=O)N3CCCc4ccccc43)o2)c1,0.542%,
Cc1oc2ncn(CC(C)C)c(=O)c2c1C(=O)N1CCN(c2ccccc2F)CC1,-0.942%,
Cn1c(-c2ccccc2)c[n+]2c1CCCCC2,-0.0167%,
CCOc1ccc(CNC(=O)c2ccc3nc(CC)c(CC)nc3c2)cc1OC,-9.86%,
COc1cc(OC)c(N(C)C(=O)c2cc3c(=O)oc4ccccc4c3s2)cc1Cl,-2.75%,
O=C(CN1C(=O)S/C(=C\c2ccccc2Cl)C1=O)NC1C=CS(=O)(=O)C1 (stereo unspecified),0%,

SMILES,"activity change, negative = cytotoxic",Potency
Clc1cccc[n+]1CCCC[n+]1ccccc1Cl,2.29%,
CCn1c(=O)c2ccccc2n(CC(=O)N2CCCc3ccccc32)c1=O,-0.819%,
COc1ccccc1CC1(C)C(=O)Nc2ccc(OC(F)(F)F)cc21 (stereo unspecified),0%,
Cc1[nH]c2ccccc2c1C(=O)C(=O)N(C)c1ccccc1,0%,
Cc1cc(C)c(NC(=O)CCc2c(C)nc3c(c(C)nn3C(C)(C)C)c2C)c(C)c1,20.8%,
CCC1CCCCN1S(=O)(=O)c1ccc(NC(=O)c2cc(=O)c3ccccc3o2)cc1 (stereo unspecified),1.72%,
CCCC(=O)Nc1cccc(NC(=S)NC(=O)C(C)Oc2ccc(Cl)cc2Cl)c1 (stereo unspecified),2.78%,
Cc1ccc2nc(NC(=O)c3nc(SCc4ccccc4F)ncc3Cl)sc2c1,4.47%,
CN(C)c1ccc(/C=C/c2sc3ccccc3[n+]2C)cc1,,6.51 µM (active)
COc1cccc(CNC(=O)C(=O)NCC(c2cccs2)S(=O)(=O)c2ccccc2)c1 (stereo unspecified),-21%,
COc1ccc(Cl)cc1NC(=O)CSc1nc2ccccc2c2nc(-c3ccccc3)nn12,3.72%,
CCCN(C(=O)Cn1ncc2c([nH]c3ccc(C)cc32)c1=O)c1ccccc1C,0.221%,
Cc1cc(-c2n[nH]c(=S)n2/N=C/C(Br)=C/c2ccccc2)n[nH]1,,5.8 µM (active)
Cc1ccc(OCCn2c(CNc3ccccc3C)nc3ccccc32)cc1,2.01%,
CCCc1cc(-c2nc(-c3ccc(C)cc3)cs2)ccn1,,11.6 µM (active)
COc1ccc(-c2cc(NC=O)c3ncc(-c4cccc(C(=O)N(C)C)c4)n3c2)c(OC)c1,-0.891%,
O=S(=O)(Nc1ccc2nc(-c3cccc(Cl)c3)oc2c1)c1ccccc1,0.847%,
CSc1cccc(NC(=O)CSc2ccccc2)c1,-0.187%,
CS(=O)(=O)N(CC(=O)NCc1ccco1)c1ccc2c(c1)OCO2,-2.96%,
CCc1ccccc1NC(=O)Cc1ccc(NC(=O)N2CCCCc3ccccc32)cc1,0%,
O=C(Cc1cccs1)N1CCCC(c2nc(-c3ccc(S(=O)(=O)N4CCCC4)cc3)no2)C1 (stereo unspecified),-17.4%,
Cc1ccc(C)c(S(=O)(=O)c2nnn3c2nc(N2CCOCC2)c2sccc23)c1,-0.269%,

# Reference: PubChem BioAssay AID1347075 (National Center for Advancing Translational Sciences (NCATS), 2019)
